About 79,000 compounds went through this panel and 15% of them were active in at least one assay; those are over-represented in the sample as a whole. Active and inactive are the calls of the source. No stated cut-off is given here; in the data, active means growth inhibition above about 70%; inactive means the rest.
How the values were obtained:
[1] = NCI Yeast Anticancer Drug Screen. Data for the wt2 strain (AID 169);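 further: 0% = growth of vehicle-treated yeast cultures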; details: S. cerevisiae wt2 strain growth inhibition, stronger effect = higher value
How it was run: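 Against vehicle-treated controls, the growth of yeast exposed to each compound was compared, and the inhibition was recorded.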

[2] = NCI Yeast Anticancer Drug Screen. Data for the mlh1 strain (AID 171);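 further: 0% = growth of vehicle-treated control cultures of the same strain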; details: S. cerevisiae mlh1 strain growth inhibition, stronger effect = higher value
How it was run: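 Measured: yeast growth. Reference: vehicle-treated controls. Organism: strain with a defined alteration affecting DNA damage repair or cell cycle control, treated with compound.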

[3] = NCI Yeast Anticancer Drug Screen. Data for the sgs1 strain (AID 173);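 further: 0% = growth of vehicle-only control cultures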; details: S. cerevisiae sgs1 mutant, stronger effect = higher value
How it was run: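 Each compound was added to cultures of the altered yeast strain. Growth was recorded, and inhibition was derived by comparison with vehicle controls.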

[4] = NCI Yeast Anticancer Drug Screen. Data for the mlh1 rad18 strain (AID 175); details: S. cerevisiae mlh1 rad18 strain growth inhibition, stronger effect = higher value
How it was run: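 Genetically defined yeast (DNA repair-deficient) exposed to compounds; growth inhibition determined relative to vehicle.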

[5] = NCI Yeast Anticancer Drug Screen. Data for the rad18 strain (AID 177); details: S. cerevisiae rad18 mutant growth inhibition, stronger effect = higher value
How it was run: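 Vehicle-treated cultures served as the baseline for scoring compound-induced growth inhibition in DNA-repair-mutant yeast.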

[6] = NCI Yeast Anticancer Drug Screen. Data for the rad52 strain (AID 147);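 further: 0% = growth of vehicle-treated control cultures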; details: S. cerevisiae rad52 mutant growth inhibition, stronger effect = higher value
How it was run: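 The repair-mutant yeast strain was incubated with compounds, then growth was read and inhibition derived relative to vehicle.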

[7] = NCI Yeast Anticancer Drug Screen. Data for the wt1 strain (AID 149);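 further: 0% = growth of vehicle-treated wt1 cultures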; details: S. cerevisiae wt1 strain (SPY 50644) growth inhibition, stronger effect = higher value
How it was run: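 Vehicle-normalised growth inhibition; strain wt1; compound exposure.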

[8] = NCI Yeast Anticancer Drug Screen. Data for the rad50EPP+ strain (AID 151);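 further: 0% = growth of vehicle-treated control cultures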; details: S. cerevisiae rad50 mutant strain, stronger effect = higher value
How it was run: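 Vehicle-normalised growth inhibition; rad50EPP+ yeast strain, altered in DNA damage repair, compound-treated.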

[9] = NCI Yeast Anticancer Drug Screen. Data for the mgt1 strain (AID 153); details: S. cerevisiae mgt1 mutant growth inhibition, stronger effect = higher value
How it was run: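 Vehicle-normalized growth inhibition is determined in mgt1 yeast, a strain selected for a defined alteration in DNA repair or cell cycle control.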

[10] = NCI Yeast Anticancer Drug Screen. Data for the rad50 strain (AID 155);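 further: 0% = growth of vehicle-only cultures of the same strain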; details: S. cerevisiae rad50 strain growth inhibition, stronger effect = higher value
How it was run: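 A DNA repair-deficient yeast mutant serves as the test organism; compound-induced growth inhibition is calculated against vehicle-treated cells.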

[11] = NCI Yeast Anticancer Drug Screen. Data for the mec2-1 strain (AID 157); details: S. cerevisiae mec2-1 strain, stronger effect = higher value
How it was run: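 Mutant yeast (mec2-1) grown with compound; growth inhibition relative to vehicle control reported.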

[12] = NCI Yeast Anticancer Drug Screen. Data for the rad14 strain (AID 159);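 further: 0% = growth of vehicle-treated control cultures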; details: S. cerevisiae rad14 strain growth inhibition, stronger effect = higher value
How it was run: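 Vehicle-treated cultures served as the baseline for growth inhibition of a DNA repair-mutant yeast strain exposed to each compound.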

[13] = NCI Yeast Anticancer Drug Screen. Data for the sgs1 mgt1 strain (AID 161);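 further: 0% = growth of cultures given vehicle only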; details: S. cerevisiae sgs1 mgt1 strain, stronger effect = higher value
How it was run: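 Compounds are added to genetically altered yeast, and growth is compared with cultures given vehicle alone to give percent inhibition.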

[14] = NCI Yeast Anticancer Drug Screen. Data for the CLN2oe strain (AID 163);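 further: 0% = growth of vehicle-only control cultures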; details: S. cerevisiae CLN2oe strain, stronger effect = higher value
How it was run: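 Compounds are applied to yeast harbouring a defined cell-cycle control change; reduced growth compared with vehicle-treated controls gives the value.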

[15] = NCI Yeast Anticancer Drug Screen. Data for the cln2 rad14 strain (AID 165);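 further: 0% = growth equal to vehicle treated cultures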; details: S. cerevisiae cln2 rad14 strain, stronger effect = higher value
How it was run: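 Readout is yeast growth inhibition versus vehicle-treated controls, using a strain with cln2 and rad14 alterations exposed to compound.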

[16] = NCI Yeast Anticancer Drug Screen. Data for the bub3 strain (AID 167); details: S. cerevisiae bub3 mutant strain, stronger effect = higher value
How it was run: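 Inhibition values come from growth of compound-treated mutant yeast normalised to vehicle-treated controls.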

[17] = at 5.0 µM (retest, dose inferred, filed as 0.5)
[18] = at 50.0 µM (retest, dose inferred, filed as 5.0)

Measured: growth inhibition

CCCNCC(=O)O[C@]1(CC)C(=O)OCc2c1cc1n(c2=O)Cc2cc3ccccc3nc2-1
inactive: [1]; at 1.2 µM -22% | [1]; at 3.7 µM -32% | [1]; at 11.0 µM -19% | [1]; at 33.0 µM 37% | [2]; at 1.2 µM 24% | [2]; at 3.7 µM 7% | [2]; at 11.0 µM 16% | [2]; at 33.0 µM 61% | [3]; at 1.2 µM 26% | [3]; at 3.7 µM 30% | [3]; at 11.0 µM 51% | [4]; [17] 2% | [5]; at 1.2 µM 25% | [5]; at 3.7 µM 34% | [5]; at 11.0 µM 46%
active: [1]; at 100.0 µM 82% | [2]; at 100.0 µM 83% | [3]; at 33.0 µM 82% | [3]; at 100.0 µM 90% | [4]; [18] 72% | [4]; at 50.0 µM 83.1% | [5]; at 33.0 µM 75% | [5]; at 100.0 µM 84%

[N-]=[N+]=NC1(c2ccccc2)C(=O)Nc2ccccc2C1=O (centres undefined)
active: [11]; at 50.0 µM 81.3% | [15]; at 50.0 µM 81.1% | [16]; at 50.0 µM 75.5%
inactive: [6]; at 1.2 µM -2% | [6]; at 3.7 µM 0% | [6]; at 11.0 µM 4% | [6]; at 33.0 µM 20% | [6]; at 100.0 µM 49% | [7]; at 1.2 µM -4% | [7]; at 3.7 µM -2% | [7]; at 11.0 µM -3% | [7]; at 33.0 µM 4% | [7]; at 100.0 µM 22% | [8]; at 1.2 µM 0% | [8]; at 3.7 µM 3% | [8]; at 11.0 µM 6% | [8]; at 33.0 µM 9% | [8]; at 100.0 µM 7% | [9]; at 1.2 µM -3% | [9]; at 3.7 µM -6% | [9]; at 11.0 µM 8% | [9]; at 33.0 µM 2% | [9]; at 100.0 µM 27% | [10]; at 1.2 µM -4% | [10]; at 3.7 µM -2% | [10]; [17] -4% | [10]; at 11.0 µM -20% | [10]; at 33.0 µM 17% | [10]; [18] 14% | [10]; at 50.0 µM 67% | [10]; at 100.0 µM 37% | [11]; at 1.2 µM 2% | [11]; at 3.7 µM 2% | [11]; [17] -23% | [11]; at 11.0 µM 6% | [11]; at 33.0 µM 19% | [11]; [18] 1% | [11]; at 100.0 µM 33% | [12]; at 1.2 µM -3% | [12]; at 3.7 µM -1% | [12]; at 11.0 µM 8% | [12]; at 33.0 µM 12% | [12]; at 100.0 µM 21% | [13]; [17] -20% | [13]; [18] 16% | [13]; at 50.0 µM 67.7% | [14]; at 1.2 µM -5% | [14]; at 3.7 µM -5% | [14]; at 11.0 µM 3% | [14]; at 33.0 µM 35% | [14]; at 100.0 µM 61% | [15]; [17] -3% | [15]; [18] 29% | [16]; at 1.2 µM -4% | [16]; at 3.7 µM -1% | [16]; [17] -28% | [16]; at 11.0 µM 18% | [16]; at 33.0 µM 41% | [16]; [18] 61% | [16]; at 100.0 µM 59% | [1]; at 1.2 µM -3% | [1]; at 3.7 µM -2% | [1]; at 11.0 µM 1% | [1]; at 33.0 µM 13% | [1]; at 100.0 µM 22% | [2]; at 1.2 µM -2% | [2]; at 3.7 µM -5% | [2]; at 11.0 µM 1% | [2]; at 33.0 µM 12% | [2]; at 100.0 µM 17% | [3]; at 1.2 µM -1% | [3]; at 3.7 µM 2% | [3]; at 11.0 µM 9% | [3]; at 33.0 µM 27% | [3]; at 100.0 µM 39% | [4]; [17] -22% | [4]; [18] 46% | [4]; at 50.0 µM 58% | [5]; at 1.2 µM -2% | [5]; at 3.7 µM 1% | [5]; at 11.0 µM 7% | [5]; at 33.0 µM 19% | [5]; at 100.0 µM 50%

Cc1ccc(Nc2n[nH]c(=S)s2)c(C)c1
active: [6]; at 100.0 µM 89% | [7]; at 100.0 µM 90% | [9]; at 100.0 µM 85% | [10]; at 100.0 µM 90% | [11]; at 100.0 µM 83% | [12]; at 100.0 µM 91% | [13]; at 50.0 µM 70.5% | [14]; at 100.0 µM 76% | [16]; [18] 71% | [16]; at 100.0 µM 84% | [1]; at 100.0 µM 91% | [2]; at 100.0 µM 89% | [3]; at 100.0 µM 93% | [5]; at 100.0 µM 93%
inactive: [6]; at 1.2 µM -42% | [6]; at 3.7 µM -28% | [6]; at 11.0 µM -33% | [6]; at 33.0 µM 2% | [7]; at 1.2 µM -16% | [7]; at 3.7 µM -3% | [7]; at 11.0 µM -10% | [7]; at 33.0 µM 18% | [8]; at 1.2 µM -45% | [8]; at 3.7 µM -33% | [8]; at 11.0 µM 23% | [8]; at 33.0 µM 56% | [8]; at 100.0 µM 51% | [9]; at 1.2 µM -52% | [9]; at 3.7 µM -56% | [9]; at 11.0 µM -21% | [9]; at 33.0 µM 58% | [10]; at 1.2 µM -11% | [10]; at 3.7 µM -15% | [10]; [17] 21% | [10]; at 11.0 µM 0% | [10]; at 33.0 µM 15% | [10]; [18] 18% | [10]; at 50.0 µM 56.3% | [11]; at 1.2 µM -44% | [11]; at 3.7 µM -45% | [11]; [17] -11% | [11]; at 11.0 µM -18% | [11]; at 33.0 µM -3% | [11]; [18] 8% | [11]; at 50.0 µM 14.8% | [12]; at 1.2 µM -45% | [12]; at 3.7 µM -33% | [12]; at 11.0 µM -41% | [12]; at 33.0 µM 37% | [13]; [17] -6% | [13]; [18] 44% | [14]; at 1.2 µM 4% | [14]; at 3.7 µM 0% | [14]; at 11.0 µM -10% | [14]; at 33.0 µM 13% | [15]; [17] 24% | [15]; [18] 49% | [15]; at 50.0 µM 48.1% | [16]; at 1.2 µM 3% | [16]; at 3.7 µM 10% | [16]; [17] 3% | [16]; at 11.0 µM 30% | [16]; at 33.0 µM 17% | [16]; at 50.0 µM 52.5% | [1]; at 1.2 µM -38% | [1]; at 3.7 µM -34% | [1]; at 11.0 µM -10% | [1]; at 33.0 µM 62% | [2]; at 1.2 µM -9% | [2]; at 3.7 µM 6% | [2]; at 11.0 µM 19% | [2]; at 33.0 µM 64% | [3]; at 1.2 µM -29% | [3]; at 3.7 µM -28% | [3]; at 11.0 µM 9% | [3]; at 33.0 µM 51% | [4]; [17] 1% | [4]; [18] 19% | [4]; at 50.0 µM 24.4% | [5]; at 1.2 µM -27% | [5]; at 3.7 µM -25% | [5]; at 11.0 µM -13% | [5]; at 33.0 µM 39%
